Source: PubChem BioAssay
A number with no mark means an inactive call. Rule as the data show it: active = inhibition above about 33%; inactive = the rest.

Test: compounds suppressing VP16-driven luciferase signal – cell-based, luminescence, high throughput, counter-screen for LRH-1 inverse agonist project (AID 651615)
Settings: Gal4-VP16 luciferase reporter cells, at 3.6 µM, hits give high values

SMILES | inhibition [%]
COc1cc(C)c(C(=O)Oc2cc(C)c(C(=O)O)c(O)c2C)c(O)c1C | -10.6
COCCSc1ccccc1C(=O)NCc1ccc2c(c1)OCO2 | 2.27
Cc1ccc(NC(=O)CSc2nnc(CNC(=O)c3ccco3)n2C)c(C)c1 | -7.24
CC(=O)Nc1ccc(NC(=O)COC(=O)Cc2c[nH]c3ccccc23)cc1 | -15.3
COc1cccc(C(C)(O)c2nc(-c3cccc(C#N)c3)cs2)c1 (stereo not given) | 22.6
Cc1ccc(/C=C2\SC(=S)N(c3c(C)n(C)n(-c4ccccc4)c3=O)C2=O)cc1 | -2.06
COc1ccc(C2(C)NC(=O)N(CC(=O)NCCC3=CCCCC3)C2=O)cc1OC (stereo not given) | 0.38
CCOc1ccc(NC(=O)CSc2nnc(C(C)C)n2CC)cc1 | -3.19
COc1cc(NC(=O)Cn2ccsc2=N)c(C)cc1[N+](=O)[O-] | -0.82
O=C(C(Cl)c1ccccc1)N1CCOCC1 (stereo not given) | -10.2
COC(=O)Cc1sc(-c2ccccn2)nc1-c1ccccc1 | -7.62
CCCN(CC(=O)Nc1ccc(C(C)=O)cc1)CC(=O)Nc1ccccc1C | 9.79
CC(=O)Nc1cc(-c2cccnc2)cn2c(-c3ccc(F)cc3)cnc12 | 0.11
CC1CC(=Cc2ccc(N)cc2)C(=O)O1 (stereo not given) | -23.5
O=C(CN(Cc1ccccc1)C(=O)CCl)c1cccc(Br)c1 | -1.2
Cc1ccc(-c2nn3c(C)nnc3s2)cc1NC(=O)c1cccs1 | -15.2
O=C1C(=C(I)I)c2ccccc2-c2ccccc21 | -39.2
CCC(NC(=O)c1cc(COc2cc(C)c(Cl)c(C)c2)on1)c1ccncc1 (stereo not given) | 8.52
COc1ccc(-c2cc(C(F)F)n3ncc(C(=O)N4CCc5ccccc5C4)c3n2)cc1 | -2.06
Cc1cc(OCC(=O)NCc2cccnc2)c2c(C)c(C)c(=O)oc2c1 | -8.94
CCOc1ccc(NC(=O)CSc2nc3cccnc3n2CCOC)cc1 | -10.9
CCOc1ccc(NC(=O)COC(=O)c2ncc(Cl)c(Cl)c2Cl)cc1 | -18.7
COc1cc(-c2nc(C(=O)NCC3CCCO3)cc3c2[nH]c2ccccc23)cc(OC)c1OC (stereo not given) | 2.55
O=C(Nc1cc(Cl)ccc1-n1cncn1)c1ccc([N+](=O)[O-])o1 | -24.7
CCCCCCCCN1C(=O)[C@H](CC(=O)NCC23CC4CC(CC(C4)C2)C3)C[C@@]2(C(=O)OCC)CCCC=C12 | 14.6
